These results are taken from PubChem BioAssay (EPA / NIEHS).

The structures appear in SMILES notation. Records with an inconclusive call do not appear. Activity calls are given as the source filed them. Rule for the calls: active = hit-call score of the fitted dose curve at least 0.9, where 1 is the maximum; inconclusive = response in the unintended direction; inactive = score below 0.9.

A short description of this test: ATG_M_19_TRANS: Attagene TRANS-FACTORIAL HepG2 Assay for M19 Transcription Factor (Internal Marker) (AID 2282974). Conditions: HepG2 Attagene TRANS-FACTORIAL M19 internal marker reporter. Here is the method:
ATG_TRANS is a cell-based, multiplexed-readout assay that uses HepG2, a human liver cell line, with measurements taken at 24 hours after chemical dosing in a 24-well plate.ATG_M_19_TRANS is one of 30 assay component(s) measured or calculated from the ATG_TRANS assay. It is designed to make measurements of mRNA induction, a form of inducible reporter, as detected with fluorescence intensity signals by Reverse transcription polymerase chain reaction (RT-PCR) and Capillary electrophoresis technology.Data from the assay component ATG_M_19_TRANS was analyzed into 1 assay endpoint. This assay endpoint, ATG_M_19_TRANS, was analyzed in the positive analysis fitting direction relative to DMSO as the negative control and baseline of activity. Using a type of inducible reporter, measures of mRNA for gain-of-signal activity can be used to understand the background control at the transcription factor-level as they relate to the gene . Furthermore, this assay endpoint can be referred to as a secondary readout, because this assay has produced multiple assay endpoints where this one serves a background control function. To generalize the intended target to other relatable targets, this assay endpoint is annotated to the background measurement intended target family, where the subfamily is internal marker.
Human liver HepG2 cells are transiently transfected with multiple reporter transcription units (MRTUs) in 6-well plates using FuGene 6 reagent (Roche; 3 ml FuGene/1 mg DNA). The MRTU constructs are regulated by a cis-regulating element (promoter). […] A major difference between the CIS and TRANS system is that in CIS activities of endogenous TFs are measured, whereas the TRANS assay evaluates changes in activities of exogenous, chimeric NR-Gal4 proteins. […] At the end of 24 hour incubation, total RNA was isolated using TriZol reagent (Invitrogen). The isolated RNA is then reverse-transcribed using oligo(dT) primer and Mo-MLV reverse transcriptase (Invitrogen) with DNAse I (Ambion) treatment for 30 min. The one-tenth of the produced cDNA was amplified by PCR using Taq DNA polymerase (Invitrogen) and two reporter sequence-specific primers. The PCR products were fluorescently labeled by primer extension with 6-arboxyfluorescein (6-FAM) 5'-labeled reporter sequence-specific primer (2 min at 95 C, 20 s at 68 C and 10 min at 72 C) and these products were digested with 5U of HpaI (New England Biolabs) for 2h at 37 C. The fragments were purified using Qiaquick PCR columns (Qiagen), analyzed on an ABI 3130xL genetic analyzer (Applied Biosystems) with peak positions identified by using a set of X-rhodamine (ROX)-labeled MapMarker1000 molecular weight standards (BioVentures). The raw capillary electrophoresis data was processed using Attagraph software (Attagene).
As for `CCCCCCC#CC(=O)OC`, the molecule was called inactive. In the case of `COc1cc(C)cc(O)c1`, the molecule was called inactive.

Regarding `C=C(C)C1CCC(C)CC1O` (stereo not given), the result was inactive. Regarding `O=C(COc1ccc(Cl)cc1)N1CCN(Cc2ccc3c(c2)OCO3)CC1`, the call was inactive. With `O=[N+]([O-])c1ccc(Nc2ccc(Nc3ccccc3)c(S(=O)(=O)O)c2)c([N+](=O)[O-])c1` the entry was “inactive”; with `CCCCCOC(=O)CCC`, “inactive”. As for `CC(CCO)CCCC(C)(C)O` (stereo not given), the call was inactive. For the molecule `Cc1cc(C2(c3cc(C)c(O)cc3C)OS(=O)(=O)c3ccccc32)c(C)cc1O`, the outcome was inactive.

Regarding `C[C@H]1C[C@H]2[C@@H]3CCC4=CC(=O)C=C[C@]4(C)[C@@]3(F)[C@@H](O)C[C@]2(C)[C@@]1(O)C(=O)COP(=O)(O)O`, the result was inactive.

As for `C=C(C)C(=O)Nc1ccc(Cl)c(Cl)c1`, the call was inactive.

For the molecule `CCCCCC=CCC(=O)OC`, the outcome was inactive. With `OC1C(O)C(O)C(O)C(O)C1O` (stereo not given) the entry was “inactive”; with `CCN(CC)c1ccc(C(=C2C=CC(=[N+](CC)CC)C=C2)c2ccc(S(=O)(=O)O)cc2S(=O)(=O)[O-])cc1`, “inactive”; with `C=C(C)C(=O)NCCCN(C)C`, “inactive”. As for `CC(C)c1cccc(O)c1`, the call was inactive. In the case of `C=C(C)C(=O)O` it was “inactive”; in that of `C=CC(=O)OCCOCCOCC`, “inactive”; in that of `CC(C)[C@@H]1CC[C@@H](C)CC1=O`, “inactive”. With `Nc1ccc(F)c([N+](=O)[O-])c1` the entry was “inactive”; with `CCCC[n+]1ccccc1`, “inactive”; with `CCN(CC)c1ccc2c(-c3ccccc3C(=O)O)c3ccc(=[N+](CC)CC)cc-3oc2c1`, “inactive”.

Regarding `Clc1sc(Cl)c(Cl)c1Cl`, the call was inactive. For the molecule `CC(=O)O[C@H](CC(=O)[O-])C[N+](C)(C)C`, the call was inactive. On to `O=C(O)CCCCCCCCCCC(=O)O`, for which the molecule was called inactive.

`CCCOCC(C)O` (stereo not given): the call was inactive. With `BrC1CCC(Br)C(Br)CCC(Br)C(Br)CCC1Br` (stereo not given) the entry was “inactive”; with `CC(C)C[C@H]1C(=O)N2CCC[C@H]2[C@]2(O)O[C@](NC(=O)[C@@H]3C=C4c5cccc6[nH]c(Br)c(c56)C[C@H]4N(C)C3)(C(C)C)C(=O)N12`, “inactive”; with `O=C(O)CN(CCN(CC(=O)O)CC(=O)O)CCN(CC(=O)O)CC(=O)O`, “inactive”.

`CC1CCC2CC1C2(C)C` (stereo not given): the molecule was classed as inactive.

`CCOC(=S)SSC(=S)OCC`: the molecule was classed as inactive. In the case of `C=CC(C)(C)O` it was “inactive”. In the case of `CN(C)c1ccc(O)c2c1C[C@H]1C[C@H]3[C@H](N(C)C)C(=O)C(C(N)=O)=C(O)[C@@]3(O)C(=O)C1=C2O` it was “inactive”.

As for `c1ccc2c(c1)c1cccc3ccc4cccc2c4c31`, the call was inactive.

On to `O=C1OC2(c3cc(Br)c(O)c(Br)c3Oc3c2cc(Br)c(O)c3Br)c2c(Cl)c(Cl)c(Cl)c(Cl)c21`, for which the outcome was inactive. In the case of `OCc1cccnc1` it was “inactive”.

As to `CC1CCC(C(C)(C)O)CC1` (stereo not given), the call was inactive. With `C[Si](O[Si](C)(C)C)O[Si](C)(C)C` the entry was “inactive”; with `O=C(O)c1cn(C2CC2)c2cc(N3CCNCC3)c(F)cc2c1=O`, “inactive”; with `CCCCCCCCCCCCN(CCCCCCCCCCCC)CCCCCCCCCCCC`, “inactive”. Take `Fc1c(F)c(F)c(Br)c(F)c1F`: the molecule was classed as inactive.
